Experimental data from PubChem BioAssay (NCATS).
Inconclusive results are not listed. A call without a number means that no potency is given here. Activity calls are given as the source filed them. Calls follow the shape of the dose curve; as a rule, active = well fitted curve in the direction sought with a large enough effect; inconclusive = small, poorly fitted or top-dose-only effect, or another doubt; inactive = no such curve, though single readings can be large; an effect the other way counts as inactive or inconclusive.

Columns and labels:
[1] = qHTS assay to identify small molecule inhibitors of chordoma cells - UCH-2 (AID 1259356); conditions: UCH-2 chordoma viability, CellTiter-Glo ATP luminescence, 48 h; series mostly up to 46.1 µM
[2] = P-glycoprotein substrates identified in KB-8-5-11 adenocarcinoma cell line, qHTS therapeutic library screen (AID 1346987); conditions: KB-8-5-11 (P-gp overexpressing) viability, CellTiter-Glo, 72 h; series mostly up to 44.5 µM; also: nearly all actives have a fitted effect of over 65% in size; also: potency is read from the fitted curve at half-maximal effect
In short: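 Compounds are pinned in dose-response onto KB-8-5-11 cells (500 cells/well, colchicine-free medium) and left 72 h at 37 degree C. CellTiter-Glo luminescence then yields AC50 values.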

[3] = NS1 protein of Zika virus - qHTS assay to identify small molecule inhibitors in human HEK 293 cells (AID 1347053); conditions: HEK293 ZIKV MR766 infection, NS1 TR-FRET, 24 h; series mostly up to 46.1 µM; also: nearly all actives have a fitted effect of over 55% in size
In short: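 Read-out is a two-antibody TR-FRET for ZIKV NS1, normalized between uninfected cells and infected cells. Compound added 1 h before MR766 infection at MOI 0.5; human HEK 293 cells incubated 24 h, 37 C.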

[4] = qHTS of pediatric cancer cell lines to identify multiple opportunities for drug repurposing: Primary screen for DAOY cells (AID 1347090); conditions: DAOY medulloblastoma viability, CellTiter-Glo luminescence, 48 h; series mostly up to 46 µM; also: nearly all actives have a fitted effect of over 55% in size; also: potency is read from the fitted curve at half-maximal effect
In short: (§1)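 Cell viability, CellTiter-Glo luminescence; 500-1,000 cells/well, 8- or 11-point titration, 48 h compound exposure at 37 degrees C, 5% CO2. Controls: DMSO neutral, bortezomib 2.3 µM final as positive.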

[5] = qHTS of pediatric cancer cell lines to identify multiple opportunities for drug repurposing: Primary screen for BT-37 cells (AID 1347094); conditions: BT-37 viability, CellTiter-Glo luminescence, 48 h; series mostly up to 57.3 µM; also: potency is read from the fitted curve at half-maximal effect
In short: (§2)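 Primary screen of approved and investigational compounds on cells in growth media at 37 degrees C, 5% CO2. MIPE set at 11-point and NPC set at 8-point dilutions; viability scored by ATP-based luminescence at 48 hours.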

[6] = qHTS assay to identify small molecule inhibitors of chordoma cells - UCH-1 (AID 1259355); conditions: UCH-1 chordoma viability, CellTiter-Glo, 48 h, combination, with auranofin plus four topoisomerase inhibitors; series mostly up to 46.1 µM; also: nearly all actives have a fitted effect of over 55% in size
In short: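 800 cells/well, overnight attach; compounds pinned at 15 concs, then auranofin/camptothecin/doxorubicin/rubitecan/topotecan combo added; 48hr 37 C, 5% CO2; CellTiter-Glo, 30min RT, luminescence.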

[7] = qHTS of pediatric cancer cell lines to identify multiple opportunities for drug repurposing: Primary screen for TC32 cells (AID 1347089); conditions: TC32 Ewing sarcoma viability, CellTiter-Glo luminescence, 48 h; series mostly up to 45.8 µM; also: nearly all actives have a fitted effect of over 60% in size
In short: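 TC32 cells, 500-1,000/well in growth medium, compound-treated 48 h at 37 °C; viability from CellTiter-Glo luminescence. Primary screen: MIPE 11-point (0.78 nM–46 µM final), NPC 8-point (0.59 nM–46 µM final); confirmatory at 11-point dilutions.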

[8] = qHTS of pediatric cancer cell lines to identify multiple opportunities for drug repurposing: Primary screen for SJ-GBM2 cells (AID 1347091); conditions: SJ-GBM2 viability, CellTiter-Glo luminescence, 48 h; series mostly up to 46 µM
In short: as §1

[9] = qHTS of pediatric cancer cell lines to identify multiple opportunities for drug repurposing: Primary screen for A673 cells (AID 1347092); conditions: A673 Ewing sarcoma viability, CellTiter-Glo ATP luminescence, 48 h; series mostly up to 46 µM; also: nearly all actives have a fitted effect of over 45% in size
In short: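 A673 cells (500-1,000 cells/well) were treated 48 hours at 37 degrees C with compounds at 11-point (0.78 nM to 46 µM) or 8-point (0.59 nM to 46 µM) dilutions. Viability read by CellTiter-Glo luminescence; concentration-response curves fitted.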

[10] = qHTS of pediatric cancer cell lines to identify multiple opportunities for drug repurposing: Primary screen for SK-N-MC cells (AID 1347093); conditions: SK-N-MC viability, CellTiter-Glo luminescence, 48 h; series mostly up to 46 µM
In short: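 Metabolically active cells were quantified by ATP-dependent luminescence (CellTiter-Glo, 15 min at room temperature) following 48 h treatment. Cells had been plated at 500-1,000 per well and settled for 5 h beforehand.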

[11] = qHTS of pediatric cancer cell lines to identify multiple opportunities for drug repurposing: Primary screen for NB-EBc1 cells (AID 1347095); conditions: NB-EBc1 neuroblastoma viability, CellTiter-Glo luminescence, 48 h; series mostly up to 46 µM
In short: as §2

Structure (SMILES) | Potency [1] | Potency [2] | Potency [3] | Potency [4] | Potency [5] | Potency [6] | Potency [7] | Potency [8] | Potency [9] | Potency [10] | Potency [11]
O=C(Nc1ncc([N+](=O)[O-])s1)c1cccs1 | inactive | 16.4 µM (active) | inactive | 16.8 µM (active) | 24.6 µM (active) |  |  |  |  |  | 
CCN(CC)CCOc1ccc2c(c1)C(=O)c1cc(OCCN(CC)CC)ccc1-2 | inactive |  | inactive | inactive |  | inactive |  |  |  |  | 
CC(=O)N[C@@H](CCC(=O)O)C(=O)O | inactive | inactive | inactive | inactive | inactive |  | inactive | inactive | inactive | inactive | inactive
Cc1cccc(C)c1NC(=O)c1ccccc1C(=O)O | inactive | inactive | inactive | inactive | inactive | inactive | inactive | inactive |  | inactive | inactive
CC(=O)NO | inactive | inactive | inactive | inactive | inactive | inactive | inactive | inactive | inactive | inactive | inactive
CCOC(=O)C(C#N)=C(c1ccccc1)c1ccccc1 | inactive |  | inactive | inactive | inactive | inactive | inactive | inactive |  | inactive | inactive
